Results filed as inconclusive are left out. Where a call stands in place of a potency, no number is given. The source made the active and inactive calls. The call rests on the fitted dose curve; in most records, active means well fitted inhibition curve with a large enough effect in the repeat runs; inconclusive means weak or mixed curves; inactive means no such curve, though single readings can be large or run the other way.
Potency means the concentration at half of the fitted maximal effect.

Cytochrome P450 2C19 (Homo sapiens), sequence (P33261 whole entry, looked up): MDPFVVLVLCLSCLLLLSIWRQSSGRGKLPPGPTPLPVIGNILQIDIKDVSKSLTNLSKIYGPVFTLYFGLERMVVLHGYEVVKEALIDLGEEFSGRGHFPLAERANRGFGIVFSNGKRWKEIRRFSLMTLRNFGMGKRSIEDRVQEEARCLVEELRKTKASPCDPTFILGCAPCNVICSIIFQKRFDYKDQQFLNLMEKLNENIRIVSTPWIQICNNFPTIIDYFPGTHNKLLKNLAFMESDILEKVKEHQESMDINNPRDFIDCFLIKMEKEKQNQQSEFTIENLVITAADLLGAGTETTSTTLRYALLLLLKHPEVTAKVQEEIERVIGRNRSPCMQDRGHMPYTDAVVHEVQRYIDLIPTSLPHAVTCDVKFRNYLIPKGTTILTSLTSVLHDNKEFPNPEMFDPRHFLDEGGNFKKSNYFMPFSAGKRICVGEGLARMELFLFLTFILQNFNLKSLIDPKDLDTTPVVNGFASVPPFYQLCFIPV
Cytochrome P450 2D6 (Homo sapiens), sequence (P10635 whole entry, looked up): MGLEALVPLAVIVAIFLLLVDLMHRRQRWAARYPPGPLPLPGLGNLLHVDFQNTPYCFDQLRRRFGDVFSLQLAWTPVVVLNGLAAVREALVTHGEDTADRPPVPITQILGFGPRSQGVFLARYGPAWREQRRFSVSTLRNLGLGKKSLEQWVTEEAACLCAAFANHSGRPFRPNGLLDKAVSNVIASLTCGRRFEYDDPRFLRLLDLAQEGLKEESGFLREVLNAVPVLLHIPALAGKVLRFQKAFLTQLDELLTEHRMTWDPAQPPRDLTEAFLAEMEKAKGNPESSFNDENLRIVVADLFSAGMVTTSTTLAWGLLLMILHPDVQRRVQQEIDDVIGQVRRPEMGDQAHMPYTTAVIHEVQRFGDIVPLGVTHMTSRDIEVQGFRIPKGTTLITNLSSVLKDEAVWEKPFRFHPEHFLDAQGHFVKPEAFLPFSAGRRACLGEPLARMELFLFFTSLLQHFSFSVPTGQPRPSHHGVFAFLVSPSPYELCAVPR

One experiment addresses Cytochrome P450 2D6 (Homo sapiens) (UniProt P10635). Nature of the experiment: Cytochrome P450 Family 2 Subfamily D Member 6 (CYP2D6) small molecule antagonists: luciferase reporter qHTS assay (AID 1671196). Further: nearly all actives have a fitted effect of over 50% in size. The following applies: P450-Glo CYP2D6 enzyme assay, luciferin luminescence, 1 h; series mostly up to 115 µM. In short, it runs like this:
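Luminescence (RLU), read 20 min after detection reagent, indicated CYP2D6 conversion of proluciferin to luciferin during a 1 h NADPH-dependent reaction at room temperature.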
(In general: Reporter assays use an easily measured gene product as a stand-in for the process of interest.)
As to `C=CC(C)(C)O`, the Potency result was “inactive”.

With `Cc1ccc(C=O)cc1`, the Potency entry is “inactive”.

With `CC1(C)[C@H](C(=O)OCc2cccc(Oc3ccccc3)c2)[C@@H]1C=C(Cl)Cl`, the Potency result was “inactive”.

For the compound `c1ccc2c(c1)-c1ccc3ccc4cccc5cc-2c1c3c45`, the Potency result is “inactive”.

As to `N#Cc1ccc(C/C(=N/NC(=O)Nc2ccc(OC(F)(F)F)cc2)c2cccc(C(F)(F)F)c2)cc1`, the Potency is 39.9 µM (active).

As for `CO[Si](OC)(c1ccccc1)c1ccccc1`, the Potency entry was “inactive”.

`CC(c1cc(C(C)(C)C)cc(C(C)(C)C)c1O)c1cc(C(C)(C)C)cc(C(C)(C)C)c1O`: the Potency result is “inactive”.

Turning to `Cc1cccc(C)c1C`, the Potency result is “inactive”.

`[Cl][Dy]([Cl])[Cl]`: the Potency entry is “inactive”.

Consider `CCOC(=O)[C@H](O)[C@@H](O)C(=O)OCC`, for which the Potency entry was “inactive”.

For `Cc1ccc(C2OC[C@@H]3OC(c4ccc(C)cc4)O[C@H]([C@H](O)CO)[C@@H]3O2)cc1` (stereo partly drawn), the Potency entry is “inactive”.

Consider `CCn1c2ccccc2c2ccccc21`, for which the Potency result was “inactive”.

As to `Nc1cc([N+](=O)[O-])ccc1Cl`, the Potency result was “inactive”.

For the compound `CCOC=C(C(=O)OCC)C(=O)OCC`, the Potency result is “inactive”.

Regarding `c1ccc2cc3c4ccccc4c4ccccc4c3cc2c1`, the Potency entry was “inactive”.

With `Brc1cc(Br)cc(Br)c1`, the Potency result was “inactive”.

In the next experiment the target is Cytochrome P450 2C19 (Homo sapiens) (UniProt P33261). Put plainly: Cytochrome P450 Family 2 Subfamily C Member 19 (CYP2C19) small molecule antagonists: luciferase reporter qHTS assay (AID 1671197). Further: nearly all actives have a fitted effect of over 65% in size. The following applies: P450-Glo CYP2C19 enzyme, luciferin luminescence, 1 h; series mostly up to 115 µM. In short, it runs like this:
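Inhibition of CYP2C19 was scored from loss of luminescence in a P450-Glo proluciferin substrate assay, NADPH-started and run 1 h at 37C, with ketoconazole as positive control.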
As to `C=CCc1cc(S(=O)(=O)c2ccc(O)c(CC=C)c2)ccc1O`, the Potency was 2.24 µM (active).

For the compound `Cc1cccc2c1ccc1ccccc12`, the Potency was 79.6 µM (active).

As to `O=C1OC(O)C(C(Cl)Cl)=C1Cl` (stereo not drawn), the Potency entry is “inactive”.

Take `CCOc1nc(F)cc2nc(S(=O)(=O)Nc3c(Cl)cccc3C(=O)OC)nn12`: the Potency result is “inactive”.

With `C=CC(=O)OCCOC1C2CCC1C1CC=CC12` (stereo not drawn), the Potency is 19 µM (active).

Consider `Nc1cc([N+](=O)[O-])cc(Cl)c1O`, for which the Potency is 79.6 µM (active).

Regarding `Nc1ccc(F)c([N+](=O)[O-])c1`, the Potency was 89.4 µM (active).

As to `Cc1ccc(N=Nc2c(O)ccc3ccccc23)c(C)c1`, the Potency is 12.3 µM (active).

`CCCCC/C=C\C=C\C(=O)OCC`: the Potency is 23.4 µM (active).

As for `C=Cc1ccncc1`, the Potency entry is “inactive”.

`Cc1c[nH]c(=O)[nH]c1=O`: the Potency entry was “inactive”.

With `C/C(=N\[Si](C)(C)C)O[Si](C)(C)C`, the Potency entry was “inactive”.

Regarding `CC(C=O)c1ccccc1` (stereo not drawn), the Potency was 79.6 µM (active).

Turning to `O=C1CCC/C=C\CCCCCCCCCC1`, the Potency entry was “inactive”.

As for `CC(C)(C)c1cc(CCC(=O)OCCSCCOC(=O)CCc2cc(C(C)(C)C)c(O)c(C(C)(C)C)c2)cc(C(C)(C)C)c1O`, the Potency is 8.71 µM (active).

Take `COC(=O)c1ccc([N+](=O)[O-])cc1`: the Potency result is “inactive”.

Take `Nc1ccc(Cl)c([N+](=O)[O-])c1`: the Potency result was “inactive”.

In the case of `CCCCCCCCCCCCN1CCCC1=O`, the Potency was 35.6 µM (active).

As to `CCCCCCCCOC(=O)c1cc(O)c(O)c(O)c1`, the Potency was 5.64 µM (active).

Regarding `CCN(CC)c1ccc(C=O)cc1`, the Potency is 15.9 µM (active).

As to `Nc1ccc2c(S(=O)(=O)O)cccc2c1S(=O)(=O)O`, the Potency result was “inactive”.

For `C=CC(C)(C)O`, the Potency result was “inactive”.

As for `Cc1ccc(C=O)cc1`, the Potency result is “inactive”.

For `CC1(C)[C@H](C(=O)OCc2cccc(Oc3ccccc3)c2)[C@@H]1C=C(Cl)Cl`, the Potency result is “inactive”.

On to `c1ccc2c(c1)-c1ccc3ccc4cccc5cc-2c1c3c45`, for which the Potency result was “inactive”.

For `CO[Si](OC)(c1ccccc1)c1ccccc1`, the Potency is 10 µM (active).

Turning to `CC(c1cc(C(C)(C)C)cc(C(C)(C)C)c1O)c1cc(C(C)(C)C)cc(C(C)(C)C)c1O`, the Potency was 31.7 µM (active).

With `Cc1cccc(C)c1C`, the Potency entry was “inactive”.

Turning to `[Cl][Dy]([Cl])[Cl]`, the Potency result is “inactive”.

`CCOC(=O)[C@H](O)[C@@H](O)C(=O)OCC`: the Potency result is “inactive”.

On to `CCn1c2ccccc2c2ccccc21`, for which the Potency was 22.4 µM (active).

Consider `Brc1cc(Br)cc(Br)c1`, for which the Potency result is “inactive”.

Values taken from PubChem BioAssay (Tox21).
